The values below come from PubChem BioAssay (NCI).

Holding throughout (assay): NCI-60 one-dose screen, 48 h (100 = growth as untreated, 0 = no growth, -100 = all killed)
The test system of one assay is HCT-15 colon. Conditions: 10 µM unless noted.
The next assay deals with HT29 colon. To be noted: 10 µM unless noted.
For another assay, the system named is SNB-75 CNS. To be noted: 10 µM unless noted.
A further assay deals with SNB-19 CNS. Conditions: 10 µM unless noted.
The next assay relates to U251 CNS. Conditions: 10 µM unless noted.
Another assay has as its system PC-3 prostate. Conditions: 10 µM unless noted.
Another assay deals with SK-MEL-5 melanoma. To be noted: 10 µM unless noted.
In another assay the test system is UACC-62 melanoma. To be noted: 10 µM unless noted.
For another assay, the system named is LOX IMVI melanoma. Conditions: 10 µM unless noted.
The subject of the next assay is SK-MEL-28 melanoma. Conditions: 10 µM unless noted.
For a further assay, the system named is SK-MEL-2 melanoma. Conditions: 10 µM unless noted.
The test system of a further assay is EKVX NSCLC. To be noted: 10 µM.
The next assay has as its system SN12C renal. To be noted: 10 µM unless noted.
For a further assay, the system named is UO-31 renal. Conditions: 10 µM unless noted.
In the next assay the test system is TK-10 renal. Conditions: 10 µM unless noted.
Another assay concerns ACHN renal. Conditions: 10 µM unless noted.
The next assay has as its system A498 renal. Conditions: 10 µM unless noted.
The test system of the next assay is CCRF-CEM leukemia. To be noted: 10 µM.
The next assay deals with MOLT-4 leukemia. To be noted: 10 µM unless noted.
Another assay concerns CAKI-1 renal. Conditions: 10 µM unless noted.

The panel holds about 83,000 compounds, 20% with a hit somewhere; the sample as a whole holds those more often.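 The test compound was applied at a single concentration to cells in 96-well plates for 48 hours, and percent growth was recorded.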 A number with no mark means an inactive call. The source made the active and inactive calls. How the source made its calls: active means growth percent below 10; inactive means the rest.

Consider `Oc1ccccc1\C=N/N=C/C=C/c1ccccc1`, for which the growth with HCT-15 colon is 103%; in the assay on HT29 colon, 92.3%; with SNB-75 CNS, 88.4%; with SNB-19 CNS, 93.9%; in the assay with U251 CNS, 99.5%; with PC-3 prostate it was 89.7%. The growth with SK-MEL-5 melanoma is 97.4%; with UACC-62 melanoma, 93.2%; with LOX IMVI melanoma it was 91.1%; in the assay with SK-MEL-28 melanoma it was 111%; in the assay on SK-MEL-2 melanoma, 92.7%; in the assay with EKVX NSCLC, 94.5%. The growth was 88% with SN12C renal; 51.7% in the assay with UO-31 renal; 130% in the assay on TK-10 renal; 104% in the assay on ACHN renal; 78% in the assay with A498 renal; 7.53% (active) with CCRF-CEM leukemia. Moreover, the growth in the assay on MOLT-4 leukemia is 55.3%.
Take `COc1ccc(C2=C/C(=C\c3ccc(Cl)cc3)C(=O)NN2C(=S)NN)cc1`: the growth in the assay with HCT-15 colon was 104%; in the assay with HT29 colon, 109%; in the assay with SNB-75 CNS, 61.2%; with SNB-19 CNS, 103%; with U251 CNS, 104%; in the assay on PC-3 prostate, 92.3%. For the same compound, the growth with SK-MEL-5 melanoma is 97.7%; in the assay on UACC-62 melanoma, 86.6%; in the assay on LOX IMVI melanoma, 101%; in the assay on SK-MEL-28 melanoma it was 113%; with SK-MEL-2 melanoma, 97.3%; in the assay with EKVX NSCLC, 94.2%. Further, the growth was 104% in the assay with SN12C renal; 79.6% with UO-31 renal; 129% in the assay with TK-10 renal; 96.5% in the assay on ACHN renal; 99.3% in the assay on A498 renal; 91.6% with CCRF-CEM leukemia. In the assay with MOLT-4 leukemia, the growth was 97.8%.
`CCC(C)(C)c1ccc(OCCCCCCN2CCN(c3ccc(C)c(Cl)c3)CC2)cc1`: the growth is 64.8% in the assay on HCT-15 colon; 82.8% in the assay on HT29 colon; 92.2% in the assay on SNB-75 CNS; 103% with SNB-19 CNS; 104% in the assay on U251 CNS; 78.1% in the assay on PC-3 prostate. Moreover, the growth with SK-MEL-5 melanoma is 78.1%; in the assay with UACC-62 melanoma it was 79.2%; in the assay with LOX IMVI melanoma it was 81.8%; in the assay with SK-MEL-28 melanoma, 96.5%; in the assay on SK-MEL-2 melanoma it was 104%; in the assay with EKVX NSCLC it was 83%. For the same compound, the growth with SN12C renal was 92.3%; in the assay on UO-31 renal, 64.5%; in the assay on TK-10 renal it was 110%; in the assay on ACHN renal, 91.3%; in the assay with CAKI-1 renal it was 77.7%; in the assay with CCRF-CEM leukemia, -43.1% (active). The growth in the assay on MOLT-4 leukemia is 98.3%.
Take `COc1cc([C@@H]2c3cc4c(cc3[C@H](O)[C@H]3COC[C@@H]23)OCO4)cc(OC)c1OC`: the growth with HCT-15 colon is 59.1%; in the assay on HT29 colon, 79.1%; in the assay on SNB-75 CNS, 58%; in the assay on SNB-19 CNS it was 76.9%; in the assay on U251 CNS it was 77.4%; in the assay with PC-3 prostate it was 63.8%. Also, the growth in the assay on SK-MEL-5 melanoma was 51%; in the assay on UACC-62 melanoma, 42.7%; in the assay on LOX IMVI melanoma, 75.7%; in the assay with SK-MEL-28 melanoma it was 69.4%; in the assay on SK-MEL-2 melanoma, 89.3%; in the assay with EKVX NSCLC it was 109%. The growth is 90.5% in the assay with SN12C renal; 53.9% in the assay on UO-31 renal; 94.4% in the assay with TK-10 renal; 78.2% in the assay on ACHN renal; 62.3% in the assay with CAKI-1 renal; 76.6% in the assay with MOLT-4 leukemia.
Take `COc1ccccc1Nc1nnc(COc2ccc(CNC(=O)CCCC/C=C/C(C)C)cc2OC)o1`: the growth with HCT-15 colon was 88.3%; in the assay with HT29 colon, 103%; with SNB-75 CNS, 94.5%; in the assay on SNB-19 CNS, 94.6%; in the assay on U251 CNS it was 102%; in the assay on PC-3 prostate it was 84.4%. The growth in the assay on SK-MEL-5 melanoma was 98%; with UACC-62 melanoma, 81.9%; with LOX IMVI melanoma it was 95.6%; in the assay with SK-MEL-28 melanoma, 98.1%; in the assay on SK-MEL-2 melanoma, 102%; in the assay on EKVX NSCLC, 85%. Besides, the growth with SN12C renal is 105%; with UO-31 renal it was 75.2%; in the assay on TK-10 renal, 103%; in the assay with ACHN renal it was 95.7%; in the assay with A498 renal, 103%; with CCRF-CEM leukemia, 92%. Besides, in the assay on MOLT-4 leukemia, the growth is 76.7%.
Turning to `CCOC(=O)c1ccc2n1CCCc1cnc(NC(C)=O)nc1-2`, the growth was 107% with HCT-15 colon; 106% in the assay with HT29 colon; 85.5% in the assay with SNB-75 CNS; 99.7% with SNB-19 CNS; 102% with U251 CNS; 93.1% in the assay on PC-3 prostate. For the same compound, the growth in the assay on SK-MEL-5 melanoma is 100%; in the assay with UACC-62 melanoma, 93.9%; in the assay with LOX IMVI melanoma it was 99.7%; with SK-MEL-28 melanoma, 99.2%; in the assay on SK-MEL-2 melanoma it was 102%; in the assay with EKVX NSCLC it was 98.5%. In addition, the growth was 102% in the assay on SN12C renal; 89.5% with UO-31 renal; 107% in the assay on TK-10 renal; 99.3% in the assay with ACHN renal; 92.1% with CAKI-1 renal; 74.3% with A498 renal. The growth in the assay with CCRF-CEM leukemia is 93.9%; in the assay with MOLT-4 leukemia, 108%.
For the compound `NCCCOc1cc(Cl)ccc1NC(=O)c1cc2ccccc2cc1OCCCN`, the growth is 4.32% (active) in the assay on HCT-15 colon; -91.3% (active) with HT29 colon; -90.9% (active) with SNB-75 CNS; 34% with SNB-19 CNS; -93.2% (active) in the assay with U251 CNS; -76.3% (active) in the assay with PC-3 prostate. Further, the growth in the assay on SK-MEL-5 melanoma is -86.4% (active); in the assay on UACC-62 melanoma it was 26.4%; in the assay on LOX IMVI melanoma it was -81.3% (active); with SK-MEL-28 melanoma, -96.5% (active); with SK-MEL-2 melanoma, -93.9% (active); in the assay on EKVX NSCLC, -16.1% (active). Further, the growth in the assay with SN12C renal was 19.7%; with UO-31 renal, 25%; with TK-10 renal, -97.4% (active); in the assay with ACHN renal, -79% (active); in the assay with CAKI-1 renal, 59%; in the assay on A498 renal, 2.33% (active). Besides, the growth in the assay on MOLT-4 leukemia was -52.3% (active).
In the case of `N#Cc1c(N)nc(Nc2nc3ccccc3[nH]2)nc1-c1ccc(Cl)cc1`, the growth with HCT-15 colon was 109%; in the assay on HT29 colon, 95.4%; in the assay with SNB-75 CNS, 95.1%; in the assay with SNB-19 CNS, 107%; with U251 CNS, 97.6%; in the assay on PC-3 prostate it was 94.8%. Also, the growth in the assay on SK-MEL-5 melanoma is 99.9%; in the assay with UACC-62 melanoma it was 113%; with LOX IMVI melanoma it was 96.2%; in the assay on SK-MEL-28 melanoma it was 115%; in the assay with SK-MEL-2 melanoma, 114%; in the assay on EKVX NSCLC, 109%. The growth in the assay on SN12C renal is 111%; with UO-31 renal, 82.8%; with TK-10 renal, 109%; with ACHN renal, 101%; in the assay with CAKI-1 renal it was 86.9%; with CCRF-CEM leukemia it was 95.9%. The growth in the assay with MOLT-4 leukemia was 84.7%.
